# PubChem BioAssay (NCATS)
# Activity calls are given as the source filed them. The call rests on the fitted dose curve.
# Assay: Cell Proliferation Assay Versus the ED40515 IL2 Independent ATL cell lines (AID 1053194)
# Conditions: ED40515 IL2-independent ATL cells
# Source text: Adult T-cell leukemia (ATL) develops in individuals infected with human T-cell lymphotropic virus-1 (HTLV-1). Clinically, ATL is subclassified into four subtypes: smoldering, chronic, lymphomatous, and acute. Two autocrine loops (IL-2/IL-2Ralpha and IL-15/IL-15Ralpha) and one paracrine stimulation loop that involves IL-9 expression by ATL cells and IL-9Ralpha expression on monocytes are required to maintain viability and proliferation in the smoldering and chronic forms of the disease. These assays examined the differential response profiles for the MIPE library of approved and investigational drugs versus an IL2 dependent and independent matched ATL cell line, with the current submission examining the differential response profiles for drugs on an IL2 independent matched ATL cell line
# Plate log growing ED40515 -IL2 cells: 1000cells/ well in 5uL phenol red free RPMI +5% FBS +1x p/s, Glutamine using 1536 well white griener tissue culture plates and multidrop cassette acoustic dispensing Columns 1 and 3 DMSO Columns 2 and 4, 9.2 uM Bortezomib Incubate 48 hours for celltiter glo 37C with 5%CO2 and 95% humidity with low evaporation lids Dispense 3 uL per well of cell titer glo with multidrop Incubate for 15 minutes at RT Read on VL/2 using Luminesence Wheel (Filter A)
row,SMILES,Potency
1,COc1ccc(-c2ccc3c(N4CCOCC4)nc(N4C[C@@H](C)O[C@@H](C)C4)nc3n2)cc1CO,0.59 µM (active)
2,Nc1ncnc2nc(-c3ccc(N4CCOCC4)nc3)cc(-c3cccc(Br)c3)c12,29.6 µM (active)
3,COc1ccc(C2=N[C@H](c3ccc(Cl)cc3)[C@H](c3ccc(Cl)cc3)N2C(=O)N2CCNC(=O)C2)c(OC(C)C)c1,33.2 µM (active)
4,COc1cc(F)c(F)c(Nc2ccc(I)cc2F)c1NS(=O)(=O)C1(C[C@H](O)CO)CC1,26.4 µM (active)
5,Cc1cccc(-c2nn(C(=S)Nc3ccccc3)cc2-c2ccnc3ccccc23)n1,26.4 µM (active)
6,COc1cc(Oc2ccnc3cc(OC)c(OC)cc23)ccc1NC(=O)NC(C)c1nccs1 (stereo not given),9.35 µM (active)
7,CCCc1nc2c(C)cc(-c3nc4ccccc4n3C)cc2n1Cc1ccc(-c2ccccc2C(=O)O)cc1,37.2 µM (active)
8,CC(C)(N)C(=O)N[C@H](COCc1ccccc1)C(=O)N1CCC2(CC1)CN(S(C)(=O)=O)c1ccccc12,7.43 µM (active)
9,Cc1csc(NC(=O)c2sc3nc4c(c(C(F)(F)F)c3c2N)CCC4)n1,26.4 µM (active)
10,COc1ccc(-c2ccc3c(N4CCOC[C@H]4C)nc(N4CCOC[C@H]4C)nc3n2)cc1CO,0.0083 µM (active)
11,Cc1ccccc1C(C(=O)NC1CCCC1)N(C(=O)Cn1cnc2ccccc21)c1cccc(F)c1 (stereo not given),20.9 µM (active)
12,CCC(C)n1ncn(-c2ccc(N3CCN(c4ccc(OC[C@H]5CO[C@](Cn6cncn6)(c6ccc(Cl)cc6Cl)O5)cc4)CC3)cc2)c1=O (stereo not given in full),10.5 µM (active)
13,CCc1cc(Nc2nccc(-c3c(-c4ccc(OC)c(C(=O)Nc5c(F)cccc5F)c4)nc4ccccn34)n2)c(OC)cc1N1CCC(N2CCN(S(C)(=O)=O)CC2)CC1,4.69 µM (active)
14,Cc1cc(Nc2nc(N[C@@H](C)c3ncc(F)cn3)ncc2Cl)n[nH]1,14.8 µM (active)
15,N#CC[C@H](C1CCCC1)n1cc(-c2ncnc3[nH]ccc23)cn1,20.9 µM (active)
16,O=C(O)c1ccc(-c2c[nH]c3ccc(-c4ccccc4)cc23)cc1C1CCCC1,2.35 µM (active)
17,CN(C)C(=O)c1ccc(S(=O)(=O)c2ccc(NC(=O)[C@@](C)(O)C(F)(F)F)c(Cl)c2)cc1,9.35 µM (active)
18,c1ccc(-c2nn3c(c2-c2ccnc4cc(OCCN5CCOCC5)ccc24)CCC3)nc1,26.4 µM (active)
19,CNC(=O)c1ccc(C)c(-n2c(C)cc(OCc3ccc(F)cc3F)c(Br)c2=O)c1,26.4 µM (active)
20,COCCNCCCn1c(C(=O)CF)c(-c2ccc(C)cc2)c2c(N)ncnc21,9.35 µM (active)

row,SMILES,Potency
1,CC(C)OC(=O)C1=CN(C(=O)c2ccc(F)c(F)c2)CC(C)(C)c2c1[nH]c1ccccc21,11.8 µM (active)
2,O=C(NOC[C@H](O)CO)c1ccc(F)c(F)c1Nc1ccc(I)cc1F,33.2 µM (active)
3,C[C@@H]1C[C@H]2[C@@H]3CCC4=CC(=O)C=C[C@]4(C)C3(F)[C@@H](O)C[C@]2(C)[C@@]1(O)C(=O)CO (stereo not given in full),20.9 µM (active)
4,CC(C)(C)OC(=O)CN(Cc1ccc(Cl)cc1)Cc1ccc([N+](=O)[O-])s1,29.6 µM (active)
5,Cc1cnc(Nc2ccc(OCCN3CCCC3)cc2)nc1Nc1cccc(S(=O)(=O)NC(C)(C)C)c1,33.2 µM (active)
6,O=C1CCCC2=C1C(c1[nH]ncc1Cl)N=C(Nc1nc3ccccc3o1)N2 (stereo not given),16.6 µM (active)
7,Cc1cc2c(F)c(Oc3ncnn4cc(OC[C@@H](C)O)c(C)c34)ccc2[nH]1,1.05 µM (active)
8,OC(CN1CCC(Cc2ccc(F)cc2)CC1)c1ccc(Cl)cc1 (stereo not given),26.4 µM (active)
9,COc1ccc2nc(S(=O)Cc3ncc(C)c(OC)c3C)[nH]c2c1 (stereo not given),1.05 µM (active)
10,O=C(c1cc(Cc2n[nH]c(=O)c3ccccc23)ccc1F)N1CCN(C(=O)C2CC2)CC1,16.6 µM (active)
11,COc1ccccc1-c1cccc(-c2c(O)c3cc(C#N)c(Cl)cc3[nH]c2=O)c1,16.6 µM (active)
12,C[C@]1(c2nc3c(C(N)=O)cccc3[nH]2)CCCN1,16.6 µM (active)
13,CCOc1ccn(-c2ccc(F)cc2)c(=O)c1C(=O)Nc1ccc(Oc2ccnc(N)c2Cl)c(F)c1,23.5 µM (active)
14,O=c1ncn2nc(Sc3ccc(F)cc3F)ccc2c1-c1c(Cl)cccc1Cl,26.4 µM (active)
15,CCn1c(-c2nonc2N)nc2c(C#CC(C)(C)O)ncc(OC[C@H]3CCCNC3)c21,33.2 µM (active)
16,Clc1ccc(Nc2nnc(Cc3ccncc3)c3ccccc23)cc1,33.2 µM (active)
17,CC(C)C[C@H](NC(=O)[C@@H](O)[C@H](N)Cc1ccccc1)C(=O)O,6.62 µM (active)
18,Cc1oncc1C(=O)Nc1ccc(C(F)(F)F)cc1,14.8 µM (active)
19,Cc1ccc(NC(=O)c2cccc(C(C)(C)C#N)c2)cc1Nc1ccc2ncn(C)c(=O)c2c1,26.4 µM (active)
20,CCOc1cc(C=C2C(=O)N(c3ccccc3)N=C2C)cc(Cl)c1OCC(=O)OC,29.6 µM (active)
